Values joined by “and” are separate entries in the source; they are usually repeats but may differ in a detail not shown here. Identical values can stand only once. Among all 5,500 compounds or so, about 2,000 (36%) were called active. Roughly 18% stayed inconclusive and do not appear here. Cut-off read from the data, not from the text of the source: active = normalized growth mostly below about 0.91 (no sharp cut-off); inconclusive = no clear call, values can overlap the other calls; inactive = mostly above about 0.92. This is one part of the list.
Test: chemical genetic growth profiling, strain panel (AID 1159580);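 note: tested at 20 µM; growth read once vehicle control cultures reached saturation at 30 °C; 1 = growth at the plate median or of vehicle wells; lower values mean less growth of the strain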
Conditions: S. cerevisiae deletion strains, growth OD

Measured: normalized growth

CN(C)CCC=C1c2ccccc2C=Cc2ccccc21
active: locus YAL021C, strain ccr4, stronger effect = lower value 0.893 | locus YAL026C, strain drs2, stronger effect = lower value 0.901 | locus YDR137W, strain rgp1, stronger effect = lower value 1.18 [resistant]
inactive: locus YAL013W, strain DEP1, stronger effect = lower value 0.995 | locus YAL030W, strain snc1, stronger effect = lower value 0.982 | locus YAL040C, strain CLN3, stronger effect = lower value 1.07 | locus YBL061C, strain skt5, stronger effect = lower value 0.995 | locus YBR009C, strain hhf1, stronger effect = lower value 0.99 | locus YBR021W, strain FUR4, stronger effect = lower value 0.958 | locus YBR023C, strain chs3, stronger effect = lower value 0.978 | locus YBR171W, strain sec66, stronger effect = lower value 1 | locus YBR229C, strain ROT2, stronger effect = lower value 0.995 | locus YBR231C, strain swc5, stronger effect = lower value 0.997 | locus YBR279W, strain paf1, stronger effect = lower value 0.979 | locus YCL011C, strain gbp2, stronger effect = lower value 0.984 | locus YCL016C, strain dcc1, stronger effect = lower value 0.954 | locus YCL029C, strain bik1, stronger effect = lower value 1 | locus YCL061C, strain MRC1 (second series), stronger effect = lower value 0.999 | locus YCL061C, strain MRC1, stronger effect = lower value 0.992 | locus YCL069W, strain vba3, stronger effect = lower value 0.993 | locus YCR088W, strain abp1, stronger effect = lower value 0.998 | locus YDL005C, strain med2, stronger effect = lower value 0.991 | locus YDL035C, strain GPR1, stronger effect = lower value 0.954 | locus YDL040C, strain nat1, stronger effect = lower value 0.967 | locus YDL074C, strain BRE1, stronger effect = lower value 0.956 | locus YDL101C, strain DUN1, stronger effect = lower value 1.02 | locus YDL134C, strain PPH21, stronger effect = lower value 0.996 | locus YDL185W, strain tfp1, stronger effect = lower value 0.949 | locus YDL192W, strain arf1, stronger effect = lower value 0.988 | locus YDR001C, strain nth1, stronger effect = lower value 0.983 | locus YDR069C, strain doa4, stronger effect = lower value 0.918 | locus YDR101C, strain arx1, stronger effect = lower value 1.05 | locus YDR150W, strain NUM1, stronger effect = lower value 0.987 | locus YDR159W, strain sac3, stronger effect = lower value 1 | locus YDR162C, strain NBP2, stronger effect = lower value 0.95 | locus YDR195W, strain ref2 1.05 | locus YDR297W, strain sur2, stronger effect = lower value 0.971 | locus YDR318W, strain mcm21, stronger effect = lower value 0.982 | locus YDR334W, strain swr1, stronger effect = lower value 0.958 | locus YDR335W, strain msn5, stronger effect = lower value 0.969 | locus YDR388W, stronger effect = lower value 0.959 | locus YDR392W, strain spt3, stronger effect = lower value 0.988 | locus YDR502C, strain sam2, stronger effect = lower value 0.996 | locus YEL003W, strain gim4, stronger effect = lower value 0.987 | locus YEL037C, strain rad23, stronger effect = lower value 1 | locus YEL061C, strain CIN8 (second series), stronger effect = lower value 0.982 | locus YEL061C, strain CIN8, stronger effect = lower value 0.99 | locus YER002W, strain NOP16, stronger effect = lower value 1.04 | locus YER015W, strain faa2, stronger effect = lower value 0.969 | locus YER016W, strain bim1, stronger effect = lower value 0.998 | locus YER110C, stronger effect = lower value 0.984 | locus YER111C, strain swi4, stronger effect = lower value 0.993 | locus YER155C, strain BEM2 (second series), stronger effect = lower value 0.967 | locus YER155C, strain BEM2, stronger effect = lower value 1.02 | locus YER167W, strain BCK2, stronger effect = lower value 0.999 | locus YFR010W, strain ubp6, stronger effect = lower value 0.95 | locus YGL078C, strain dbp3, stronger effect = lower value 0.985 | locus YGL086W, strain mad1, stronger effect = lower value 1.01 | locus YGL167C, strain pmr1, stronger effect = lower value 0.976 | locus YGL173C, strain kem1, stronger effect = lower value 1 | locus YGL227W, strain vid30, stronger effect = lower value 0.97 | locus YGL240W, strain doc1, stronger effect = lower value 1.02 | locus YGL248W, strain PDE1, stronger effect = lower value 0.998 | locus YGL253W, strain hxk2, stronger effect = lower value 0.988 | locus YGR135W, strain pre9, stronger effect = lower value 0.919 | locus YGR252W, strain gcn5, stronger effect = lower value 0.904 | locus YHR013C, strain ard1, stronger effect = lower value 0.945 | locus YHR027C, strain rpn1, stronger effect = lower value 0.953 | locus YHR030C, strain SLT2, stronger effect = lower value 0.983 and 1.01 | locus YHR079C, strain IRE1 (second series), stronger effect = lower value 0.984 | locus YHR079C, strain IRE1, stronger effect = lower value 1.02 | locus YHR094C, strain hxt1, stronger effect = lower value 0.99 | locus YHR129C, strain ARP1, stronger effect = lower value 0.993 | locus YHR142W, strain chs7, stronger effect = lower value 0.959 | locus YHR200W, strain rpn10, stronger effect = lower value 0.998 | locus YIL066C, strain RNR3, stronger effect = lower value 0.974 | locus YIL073C, strain SPO22, stronger effect = lower value 0.94 | locus YIL125W, strain kgd1, stronger effect = lower value 1.02 | locus YIR030C, strain dcg1, stronger effect = lower value 0.988 | locus YJL092W, strain hpr5, stronger effect = lower value 0.98 | locus YJL095W, strain BCK1 (second series), stronger effect = lower value 0.98 | locus YJL095W, strain BCK1, stronger effect = lower value 0.903 and 1.02 | locus YJL115W, strain asf1, stronger effect = lower value 0.951 | locus YJL129C, strain trk1, stronger effect = lower value 1.01 | locus YJL134W, strain LCB3, stronger effect = lower value 0.988 | locus YJL154C, strain vps35, stronger effect = lower value 0.979 | locus YJL164C, strain tpk1, stronger effect = lower value 0.998 | locus YJL166W, strain qcr8, stronger effect = lower value 0.996 | locus YJL187C, strain SWE1 (second series), stronger effect = lower value 1.01 | locus YJR043C, strain POL32, stronger effect = lower value 1.04 | locus YJR066W, strain TOR1, stronger effect = lower value 0.956 | locus YJR075W, strain HOC1, stronger effect = lower value 0.982

From PubChem BioAssay AID1159580 (chemical genetic matrix, 2015)
